Experimental data as given in PubChem BioAssay AID743261 (The Scripps Research Institute Molecular Screening Center, 2014).
Out of some 3,300 compounds screened, about 35 (1%) were called active. No stated cut-off is given here; in the data, active means inhibition above about 11%; inactive means the rest. A selection follows.

What follows are molecules tested against 1-phosphatidylinositol 4,5-bisphosphate phosphodiesterase beta-3 (Homo sapiens) (UniProt Q01970) (assay: PLC-beta3 inhibitor confirmation, biochemical, fluorescence, purified enzyme (AID 743261)). Settings: purified PLC-beta3, fluorogenic substrate fluorescence; at 12.3 µM; active compounds read high.
Chain of 1-phosphatidylinositol 4,5-bisphosphate phosphodiesterase beta-3 (Homo sapiens) (Q01970 whole entry, looked up): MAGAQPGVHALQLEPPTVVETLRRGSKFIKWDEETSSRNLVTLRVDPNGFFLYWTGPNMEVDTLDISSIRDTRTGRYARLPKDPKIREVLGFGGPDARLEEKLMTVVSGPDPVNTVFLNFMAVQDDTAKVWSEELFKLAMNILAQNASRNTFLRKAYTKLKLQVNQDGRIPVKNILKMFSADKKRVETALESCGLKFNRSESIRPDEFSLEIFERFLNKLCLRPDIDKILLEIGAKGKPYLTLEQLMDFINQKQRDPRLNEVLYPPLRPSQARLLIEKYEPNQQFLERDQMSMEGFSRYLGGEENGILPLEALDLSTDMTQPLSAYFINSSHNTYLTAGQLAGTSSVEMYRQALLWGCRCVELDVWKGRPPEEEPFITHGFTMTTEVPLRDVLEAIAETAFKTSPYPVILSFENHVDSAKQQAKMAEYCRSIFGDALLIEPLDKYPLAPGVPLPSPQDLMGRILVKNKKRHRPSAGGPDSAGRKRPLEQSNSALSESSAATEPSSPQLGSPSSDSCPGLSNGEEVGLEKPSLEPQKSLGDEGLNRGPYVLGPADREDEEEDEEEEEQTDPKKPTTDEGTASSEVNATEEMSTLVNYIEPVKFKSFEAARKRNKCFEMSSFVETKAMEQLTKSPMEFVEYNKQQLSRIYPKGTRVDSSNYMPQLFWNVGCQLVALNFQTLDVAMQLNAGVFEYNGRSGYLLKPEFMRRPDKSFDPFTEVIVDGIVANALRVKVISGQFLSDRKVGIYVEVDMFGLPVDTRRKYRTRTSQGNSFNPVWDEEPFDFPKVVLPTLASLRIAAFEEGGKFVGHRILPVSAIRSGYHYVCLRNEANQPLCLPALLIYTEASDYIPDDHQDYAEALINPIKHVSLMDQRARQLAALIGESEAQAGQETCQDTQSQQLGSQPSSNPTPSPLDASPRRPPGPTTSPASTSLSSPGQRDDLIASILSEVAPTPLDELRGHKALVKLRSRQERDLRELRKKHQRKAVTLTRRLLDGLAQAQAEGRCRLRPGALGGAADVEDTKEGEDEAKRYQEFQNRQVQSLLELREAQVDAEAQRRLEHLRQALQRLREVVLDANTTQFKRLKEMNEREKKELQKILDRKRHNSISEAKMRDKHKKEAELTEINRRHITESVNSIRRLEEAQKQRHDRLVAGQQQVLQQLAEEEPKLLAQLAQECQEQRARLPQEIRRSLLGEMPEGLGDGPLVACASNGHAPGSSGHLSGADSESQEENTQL

inhibition, active:
O=c1ccc2c(-c3ccccc3S(=O)(=O)O)c3ccc(O)c(O)c3oc-2c1O 21%

inhibition, inactive:
O=C(NCc1ccc(F)cc1F)[C@@H]1CCCN1C(=O)[C@@H]1CCCN1C(=O)c1cccc(Cl)c1 -0.65%
CCOc1cccc(-c2nnc3sc(COc4ccc(OC)cc4)nn23)c1 -3.2%
C=CCSC(CC)(CC)C(N)=O 3.18%
CC(C)Cn1cnc2c1c(=O)n(CC(O)c1ccccc1)c(=O)n2CC(C)C (stereo not given) -3.57%
CC(C)C(NC(=O)C1CCC(C(C)(C)C)CC1)C(=O)NCCCN1CCCCC1 (stereo not given) 0.28%
COCCNC(=O)C(c1ccc(O)cc1)N(C(=O)CCC(=O)Nc1nccs1)c1ccc(C)cc1 (stereo not given) -0.24%
Cc1ccc(C(=O)Nc2ccc(C)c(S(=O)(=O)N(C)C)c2)s1 -7.5%
COc1cc(OC)nc(S(C)(=O)=O)n1 -3.28%
C[C@H](C(=O)N(C)c1ccccc1)[C@@H](O)c1ccc2ccccc2c1 -3.71%
Cc1ccc(/C=N/NC(=O)CSc2nc3ccccc3o2)cc1 -1.23%
CCC[C@H]1CCCC/C=C\CCCC(=O)OCCN1C(=O)OC(C)(C)C 7.62%
CC(=O)C1=C(O)C(=O)N(c2cccnc2)C1c1ccc([N+](=O)[O-])cc1 (stereo not given) -1.47%
CCOc1ccccc1NC(=O)c1cccnc1 -4.38%
CCc1c(C)n([O-])c2c([n+]1=O)CCCCC2 -2.11%
CN(CC(=O)Nc1ccccc1Cl)C(=O)COc1cccc2c1OC(C)(C)C2 0.64%
Cc1cccc(C(=O)NCCCN2CCCC2=O)c1 2.72%
O=C(CSc1ncn[nH]1)N/N=C/c1ccc(F)cc1 1.52%
COc1ccc(CCNC(=O)COC(=O)Cc2ccccc2F)cc1 -2.27%
COc1ccc([N+](=O)[O-])cc1N(CC(O)Cn1nnc2ccccc21)S(=O)(=O)c1ccc(C)cc1 (stereo not given) 3.85%
COc1ccc(S(=O)(=O)N2CCC(C(=O)OCC(=O)c3ccccc3)CC2)cc1[N+](=O)[O-] 0.58%
S=c1[nH]nc(-c2cccnc2)n1/N=C/C(Cl)=C\c1ccccc1 -5.69%
NC1=CC(=O)C(=O)c2cccnc21 -2.06%
Cc1nc(-c2ccc(F)cc2)c(CC(=O)N2CCN(S(=O)(=O)c3ccc(F)cc3)CC2)s1 -1.44%
COc1ccc(-c2ccc(CN3C(CC(C)C)C(=O)N(Cc4cn(CC5CCCCC5)nn4)CCS3(=O)=O)cc2)cc1 (stereo not given) -1.28%
CC1(C)CC(=O)C=C(NCCN2CCNCC2)C1 -4.21%
Cc1cc(NC(=O)c2ccc(F)cc2)ccc1NC(=O)c1ccco1 8.74%
CCn1c(/C=C/Nc2ccccc2)[n+](CC)c2ccc(C(=O)OCC(F)(F)F)cc21 -12.7%
Cc1ccc(-n2ncc3c2CC(C)(C)CC3NC(=O)CCc2cnn(C)c2)cc1 (stereo not given) 0.66%
Cc1cc(C)c(NC(=O)CN2CCOCCOCCOCCOCC2)c(C)c1 0.38%
Nc1nc(NCC(=O)O)nc(N2CCCCCC2)c1[N+](=O)[O-] 5.2%
O=C1NC2(CCCCC2)N=C1c1ccccc1 -4.41%
CCOc1ccccc1NC(=O)CCN1CCN(S(=O)(=O)c2ccc(OC)cc2)CC1 -0.62%
O=C(Nc1cccc([N+](=O)[O-])c1)Nn1cnnc1 0.35%
O=C1CS(=O)CN1c1ccc(Oc2ccccc2)cc1 (stereo not given) 0.56%
CC1(C)CC(=O)C=C(NC2CC(C)(C)NC(C)(C)C2)C1 0.58%
CNC(=O)c1ccc(NC(=O)c2cccc(C(F)(F)F)c2)cc1 -1.78%
O=C(CSc1ccccc1)Nc1cccc(S(=O)(=O)N2CCOCC2)c1 4.18%
CNC(=O)n1ccc(C(=O)N2CCCCC2)n1 -1.25%
O=[N+]([O-])c1cc(C(F)(F)F)ccc1NN=C1CCCC1 2.81%
COc1ccccc1CCNC(=O)CN1C(=O)NC2(CCCC2)C1=O 7.54%
O=c1c2ccccc2c(-c2ccccc2)nn1Cc1ccccc1 -6.9%
COc1cc(NC(=O)COC(=O)c2ccc([N+](=O)[O-])s2)cc(OC)c1OC 2.2%
CCC1S/C(=N/N=C/c2ccco2)NC1=O (stereo not given) 3.39%
COC(=O)C[C@@H]1CC[C@@H]2[C@H](COc3ccc(NC(=O)c4cccc(F)c4)cc3C(=O)N2C)O1 2.78%
CCc1ccc(-c2nc(SCC(=O)NC3CCCC3)n[nH]2)cc1 -2.19%
Cc1ccc(S(=O)(=O)Cn2nnnc2CN2CCN(Cc3ccc4c(c3)OCO4)CC2)cc1 2.26%
CCc1c(Nc2ccccc2C)nc(N)[nH]c1=O 1.95%
C[C@]12c3[nH]c4ccc(Cl)cc4c3CCN1C(=O)[C@@H](CC(=O)NCCCn1ccnc1)C[C@@H]2C(=O)N1CCOCC1 -2.45%
Cc1ccc(S(=O)(=O)N2CCCCC2)cc1NC(=O)CCNC(=O)c1ccccc1 -5.41%
O=C(NCCCN1CCCCC1)C1CC(=O)N(CCc2ccccc2)C1 (stereo not given) 1.91%
OC(CNCC1CCCO1)Cn1c2ccc(Br)cc2c2cc(Br)ccc21 (stereo not given) -1.89%
Cc1c(C(=O)c2cccc([N+](=O)[O-])c2)c2ccccn2c1CCC#N 6.14%
O=C(C(c1ccccc1)c1ccccc1)N1CCN(CC(O)COc2ccccc2)CC1 (stereo not given) 3.79%
COc1ccc(NC(=O)c2ccc(OC)cc2)cc1 -4.41%
COCCCN(C(=S)Nc1c(C)cc(C)cc1C)C(C)c1ccncc1 (stereo not given) 3.06%
CCOC(=O)Nc1ccc(NC(=O)OCC)cc1 4.88%
O=C(/C=C/c1c(F)cccc1Cl)Nc1nn[nH]n1 -1.92%
Cc1ccc(N2CC(C(=O)NCCS(=O)(=O)N3CCN(c4ccccc4)CC3)CC2=O)cc1 (stereo not given) 3.26%
COCc1cc(C(C)=O)ccc1OC 0.95%
O=S1(=O)c2ccc(Br)cc2OC[C@H](Cc2ccccc2)N1Cc1cn(Cc2ccccc2)nn1 6.58%
CCOc1ccc(OCC)c(NC(=O)CSc2nnc(Cn3cnc4ccccc43)n2C)c1 2.61%
COC(=O)CN1C(=O)C(O)=C(C(C)=O)C1c1ccc([N+](=O)[O-])cc1 (stereo not given) 2.66%
Cc1c(C#N)c2ncn(CC#N)c(=O)c2n1-c1ccccc1 -2.4%
N#C[C@]1(S(=O)(=O)c2ccccc2)C[C@@H]2ON=C(c3cccc(Br)c3)[C@@H]2C1 0.44%
Clc1ccc(C2[C@H]3CN(CC4CCCCC4)[C@H](c4ccccc4)C34CC2(c2cccnc2)C4)cn1 (stereo not given in full) -4.05%
C/C(CC(C)C)=N\Oc1nc(C)cc(C)n1 -3.23%
Cc1ccc(C23CC4CC(CC(C(=O)NCC(=O)O)(C4)C2)C3)cc1 4.19%
Cc1cc2nc(SCCN3CCOCC3)[nH]c2cc1C 0.27%
CCOc1ccc(NC(=O)[C@H](C)NC(=O)C2CC(=O)N(c3ccc(OC)cc3)C2)cc1 (stereo not given in full) -3.05%
CCOC(=O)C1CCN(C(=O)c2ccccc2N(C)S(=O)(=O)c2ccccc2)CC1 1.21%
Cc1cc(NC(=O)CN2C(=O)NC(CC(C)C)C2=O)no1 (stereo not given) 0.1%
Nn1cnnc1N/N=C/c1cc([N+](=O)[O-])c(Cl)cc1Cl -0.09%
CCOc1ccc(CCNC(=O)COC(=O)CCS(=O)(=O)c2ccc(C)cc2)cc1OCC -2.58%
CCCCNc1ccc(C(=O)Nc2cccc(C)n2)cc1[N+](=O)[O-] -2.68%
O=C(C1CCCO1)N1CCN(C(=S)Nc2cccc(Cl)c2)CC1 (stereo not given) -2.93%
CCC1CCCCN1C(=O)CSc1nc(C)cc(C)n1 (stereo not given) -1.69%
COC(=O)NC1(C(F)(F)F)NC(=O)N(C2CCCCC2)C1=O (stereo not given) 2.36%
C=CCN(c1ccc(Cl)cc1)S(=O)(=O)c1cccc(C(=O)OCC(=O)N(C)C)c1 -16%
Cc1ccc(C(=O)N2CCN(C(=O)N3CCOCC3)CC2)cc1 -1.36%
CN(C(=O)c1ccc(NC(=O)Cc2cccc(NC(=O)C3CCN(C(=O)c4ccccc4)CC3)c2)cc1)C1CC1 -1%
Cc1cc(NC(=O)COn2nnc3ccccc32)no1 -9.92%
O=C1N[C@@H](c2ccccc2)COC(=O)[C@H](Cc2ccc(F)cc2)C/C=C\C[C@@H]1CC(=O)N(CCO)Cc1ccccc1 0.87%
CC(C)Oc1ccc(CC(=O)NNC(=S)Nc2ccc(Br)cc2)cc1 -6.23%
CC(=O)C12CC(C)=C(C)CC1CC1C3CCC4=CC(=O)CCC4(C)C3CCC12C (stereo not given) -2.56%
CCN(CC)Cc1csc2ccc(Br)cc12 0.36%
Cc1nc2ccc(NC(=O)c3cccc(S(=O)(=O)N4CCOCC4)c3)cc2s1 -9.8%
N#Cc1c(NC(=O)C2CCCO2)sc2c1CCCCC2 (stereo not given) -7.76%
CCOC(=O)N1CCC(c2cc(=O)n(-c3ccccc3)[nH]2)CC1 2.09%
CC(C)n1c(CN2CCN(Cc3ccccc3)CC2)nc2ccccc21 -2%
